D1 PAM: Potentiators of Human D1 Dopamine Receptor: qHTS | potentiation, % at 10 µM | D(1A) dopamine receptor (Homo sapiens), P21728 | AID 504651, 2011 | 0.036% of 360,000 active | HEK293 TREx D1 cells, calcium flux, dopamine EC20 potentiation; in the data active = potentiation above about 30%
Target sequence (P21728 whole entry, looked up): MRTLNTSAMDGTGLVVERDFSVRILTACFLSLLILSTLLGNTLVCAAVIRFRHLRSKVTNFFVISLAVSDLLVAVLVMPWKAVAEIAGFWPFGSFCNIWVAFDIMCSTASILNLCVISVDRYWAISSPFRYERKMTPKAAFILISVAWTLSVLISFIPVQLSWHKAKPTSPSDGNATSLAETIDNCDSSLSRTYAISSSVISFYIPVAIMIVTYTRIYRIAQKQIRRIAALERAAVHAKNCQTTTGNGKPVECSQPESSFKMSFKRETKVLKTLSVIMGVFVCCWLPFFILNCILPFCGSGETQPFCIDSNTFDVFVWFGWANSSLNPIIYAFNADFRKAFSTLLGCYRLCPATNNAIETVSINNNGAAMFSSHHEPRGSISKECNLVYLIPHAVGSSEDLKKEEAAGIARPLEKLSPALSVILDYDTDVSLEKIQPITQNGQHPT
D1 antag: Antagonist of Human D 1 Dopamine Receptor: qHTS; D(1A) dopamine receptor (Homo sapiens), P21728; HEK293 TREx D1 cells, calcium flux, dopamine EC80; stronger effect = lower value; activity change, negative = inhibition, % at 10 µM; 3.2% of 360,000 active; AID 504652, 2011; in the data active = activity change below about -30%
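Allosteric or orthosteric antagonism assessed as attenuation of the calcium response to EC80 dopamine, added 180 s after compound, in induced HEK293 Trex D1 cells loaded with no-wash calcium dye.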
D3 ag: qHTS of D3 Dopamine Receptor Agonist: qHTS | D(3) dopamine receptor (Homo sapiens), P35462 | D3R DiscoveRx beta-arrestin cells, luminescence, 90 min | max activation, % | 0.58% of 410,000 active | AID 652048, 2013; in the data active = max activation above about 30%
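Cells at 1500/well, incubated overnight, then treated with pinned compounds (dopamine as control) for 90 min at 37 degrees C. DiscoveRx reagent added for 30 - 60 minutes at room temperature; luminescence read.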
ERG Ets-DNA blk: qHTS for Small Molecule Inhibitors of the ERG Ets/DNA interaction | fluorescence polarization, His-ERG Ets domain / labelled DNA | Transcriptional regulator ERG (Homo sapiens), P11308 | 0.028% of 370,000 active | Potency, µM (series often up to 76.9 µM), hits mostly inhibitors; active = well fitted inhibition curve with a large enough effect in the polarisation, with a control signal flat; inconclusive = small, poorly fitted or top-dose-only effect, or effect the other way, or a change in a side signal; inactive = no such curve, though single readings can be large or run the other way; the % refers to the polarisation;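 also: polarization taken with two DNA probes labelled with fluorescein and Texas red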
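His-tagged ERG Ets domain (1 uM in the protein solution; 300mM KCl, 50mM Tris-HCl, 1mM EDTA, 1mM DTT, pH 7.5) received compound, then a probe mix of 5 nM fluorescein-DNA and 100nM Texas-615-DNA. Fluorescence polarization was read for both dyes.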
D3 antag: qHTS of D3 Dopamine Receptor Antagonist: qHTS; D(3) dopamine receptor (Homo sapiens), P35462; D3R cells, DiscoveRx beta-arrestin luminescence, antagonist mode; stronger effect = lower value; max response, negative = inhibition, %; 2.5% of 360,000 active; AID 652054, 2013; in the data active = max response below about -50%; inconclusive = no clear call, values can overlap the other calls
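Cells plated overnight at 1500 cells/well, then exposed to library compounds with dopamine controls for 90 minutes at 37 degrees C. DiscoveRx reagent added for 30–60 minutes at room temperature; luminescence read, quantitative HTS format.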
D1 agonist: Allosteric Agonists of the Human D1 Dopamine Receptor: qHTS; D(1A) dopamine receptor (Homo sapiens), P21728; HEK293 T-REx D1 cells, calcium flux, agonist mode; activation, % at 2 µM; 1% of 360,000 active; in the data active = activation above about 30%
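Inducible HEK293 T-REx D1 cells, force-coupled to calcium signalling, were plated at 4000 cells/well with tetracycline and held overnight at 30 C. After no-wash calcium dye loading, compound-evoked calcium rise over 180 s flagged agonists.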
Numbers stand for hits; i = inactive; ? = inconclusive; nt = not tested or not shown; ! = not confirmed by another sample. The list is not random: actives were taken first. Their share in the collection is about 6.1%.

SMILES	D1 PAM	D1 antag	D3 ag	ERG Ets-DNA blk	D3 antag	D1 agonist
O=C(NCc1cccnc1)c1ccc(Br)s1	i	i	i	i	i	i
CCc1ccc(C(=O)COC(=O)C(Cc2ccccc2)NC(=O)c2ccc(Cl)cc2)cc1 (stereo unspecified)	i	i	i	i	i	i
COc1ccc(CCC(=O)Nc2ccc(C)c(S(=O)(=O)N(C)C)c2)cc1OC	i	i	i	i	i	i
CC1(CCOCc2ccccc2)NC(=O)NC1=O (stereo unspecified)	nt	nt	i	i	i	nt
COc1cc(CN2CCC(C)CC2)ccc1OCc1ccccc1	i	i	i	i	?	i
O=[N+]([O-])c1cc(Cl)c(O)c2ncccc12	i	i	i	i	i	i
Cc1cc(C)c(C)c(OCCOCCNCc2ccccc2)c1	i	i	i	i	i	32.7
CC(=O)c1c(C)nc(-c2ccc(OCC(=O)Nc3ccc(F)cc3)cc2)n1O	i	i	i	i	i	i
COc1ccc(NC(=O)c2ccc(CN3CCc4ccccc4C3)cc2)cc1OC	i	i	i	i	-64	i
CCCCN(C)C(=O)C1CCC(CNS(=O)(=O)c2ccc3c(c2)CC(C)N3C(=O)C2CC2)CC1 (stereo unspecified)	i	-43	i	i	i	i
Cc1cc(=O)oc(C)c1C(=O)N[C@@H](Cc1ccccc1)C(=O)O	i	i	i	i	i	i
COC(=O)c1scc(C#N)c1N/N=C(\C#N)S(=O)(=O)c1ccc(Cl)cc1	i	-32	i	i	i	i
Oc1c(Br)cc(Br)cc1/C=N/N1CCN(Cc2ccccc2)CC1	i	i	i	i	-80	i
COc1cccc(NC(=O)CN(C)C(=O)c2cc(S(=O)(=O)N3CCCCCC3)ccc2OC)c1	i	i	i	i	i	i
CC(=O)Nc1ccc(Nc2cc(C)nc3c(-c4ccccc4)c(C)nn23)cc1	i	-30	i	i	i	i
CCNC1CCC(Nc2ccnc3cc(Cl)ccc23)CC1 (stereo unspecified)	nt	nt	i	i	i	nt
COc1ccccc1NS(=O)(=O)c1cc(NC(=O)c2cccnc2)ccc1N1CCCCC1	nt	nt	i	i	i	nt
COc1ccc2nc(N3CCCC3)c(C#N)cc2c1	i	i	i	i	i	40.9
Cc1ccc2c(c1)nc1c3ccccc3nc(-c3ccccc3N)n21	nt	nt	i	nt	i	nt
CCOC(=O)[C@H]1[C@H]2COc3ccc(Br)cc3[C@@H]2N2C(=O)CN(Cc3ccc(OC)cc3)C(=O)[C@@]12C	i	-30	i	i	i	i
CC(C)n1c(O)c(N=NC(=O)CNC(=O)c2cccnc2)c2ccccc21	i	i	i	i	i	i
NC1=NC(=Nc2ccc(Br)cc2)c2ccccc21	i	-33	i	i	i	i
O=C(O)c1c(Cl)c(Cl)c(Cl)c(Cl)c1C(=O)N1CCOCC1	i	-35	i	i	i	i
O=c1ccc2cc3c4c(c2o1)CCCN4CCC3	i	i	i	i	i	75
Cc1ccc(CN2CCN(Cc3ccc(-n4cccn4)cc3C)CC2CCO)cc1 (stereo unspecified)	i	i	i	i	?	i
Cc1ccc(Cn2c(CNS(=O)(=O)c3ccc(F)c(Cl)c3)nc3cccnc32)cc1	i	i	i	i	nt	i
Cn1cc(CN2CCC(C(=O)Nc3cccc(-c4cscn4)c3)CC2)cn1	i	-48.9	i	i	i	i
